Source: PubChem BioAssay AID1903 (Southern Research Specialized Biocontainment Screening …, 2009)
In all, about 310,000 compounds went through this assay and about 1,200 (0.39%) were called active. No rule for the calls is given here. Not all results are given here. Potency and affinity values are given separately.

Each compound was assayed against Large T antigen (Simian virus 40) (UniProt P03070) (assay: TAg ATPase/helicase activity blockers – biochemical (AID 1903)). Conditions: SV40 large T antigen ATPase/helicase inhibition assay; at 20 µM; hits give high values.
Large T antigen (Simian virus 40), sequence (P03070 whole entry, looked up): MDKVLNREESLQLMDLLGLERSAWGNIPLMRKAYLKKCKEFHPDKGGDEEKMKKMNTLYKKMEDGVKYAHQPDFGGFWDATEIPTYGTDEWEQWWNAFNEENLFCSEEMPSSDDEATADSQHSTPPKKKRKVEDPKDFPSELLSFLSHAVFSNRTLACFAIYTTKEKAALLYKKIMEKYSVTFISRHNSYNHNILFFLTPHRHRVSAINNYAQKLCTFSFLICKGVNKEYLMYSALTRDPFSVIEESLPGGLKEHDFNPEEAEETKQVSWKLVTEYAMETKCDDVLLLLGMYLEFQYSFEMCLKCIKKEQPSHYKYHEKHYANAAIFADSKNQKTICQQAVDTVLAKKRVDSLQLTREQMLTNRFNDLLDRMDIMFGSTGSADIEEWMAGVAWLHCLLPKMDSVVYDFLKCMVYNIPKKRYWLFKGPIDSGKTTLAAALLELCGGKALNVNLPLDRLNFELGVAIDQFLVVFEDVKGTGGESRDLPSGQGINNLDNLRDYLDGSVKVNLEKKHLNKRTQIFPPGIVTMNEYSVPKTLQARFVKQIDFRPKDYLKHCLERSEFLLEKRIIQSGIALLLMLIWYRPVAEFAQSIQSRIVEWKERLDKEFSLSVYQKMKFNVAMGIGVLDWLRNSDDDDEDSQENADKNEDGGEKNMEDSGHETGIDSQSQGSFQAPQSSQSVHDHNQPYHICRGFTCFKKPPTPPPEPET

inhibition, inactive:
CCCOc1ccc(/C=N/NC(=O)c2nnn(-c3nonc3N)c2-c2cccs2)cc1OC 10.3%, COc1ccc(/C=N/NC(=O)c2nnn(-c3nonc3N)c2-c2cccs2)cc1OC 7.55%, COc1cc(/C=N/NC(=S)Nc2cccc(C(=O)O)c2)cc(OC)c1OC 5.01%, COc1ccc(/C=N/NC(=S)Nc2cccc(C(=O)O)c2)cc1OC 19.3%, COc1cc(/C=N/NC(=O)c2cccs2)ccc1OCc1ccccc1 -0.01%, O=C(CNC(=O)c1cccc(F)c1)N/N=C/c1cccc([N+](=O)[O-])c1 16.8%, COc1cc(/C=N/NC(=O)c2cccc([N+](=O)[O-])c2)cc(OC)c1O 20.1%, COc1cccc(/C=N/NC(=O)c2cccs2)c1 -1.95%, COc1cc(OC)c(C(=O)NCC2CCCO2)cc1OC (centres undefined) -5.36%, CS(=O)(=O)N1CCCC(C(=O)Nc2ccccc2F)C1 (centres undefined) 1.68%, O=C(O)c1cccc(NC(=O)c2ccccc2NC(=O)c2ccccc2F)c1 9%, Cc1ccc(NC(=O)CN(C)CC(=O)Nc2ccccc2C#N)cc1 8.84%, CC(Oc1ccc(Br)cc1)C(=O)O/N=C(\N)c1ccncc1 (centres undefined) 2.31%, COc1cccc(C(=O)C2CCCN(Cc3cn(C)nc3-c3ccccc3)C2)c1 (centres undefined) -3.2%, COc1cc2[nH]c(-c3cccc(F)c3)cc(=O)c2cc1OC 16.1%, CN(CC(=O)Nc1ccc(S(N)(=O)=O)cc1)Cc1ccccc1F 4.84%, COc1cc(/C=N\NC(=O)C2COc3ccccc3O2)cc(OC)c1O (centres undefined) 37.5%, COc1cc(/C=N/NC(=O)c2cnccn2)cc(OC)c1OC -1.61%, COc1ccc(/C=N/NC(=O)c2cccc([N+](=O)[O-])c2)cc1O 29.7%, O=C(CC1SC(=O)NC1=O)Oc1ccc(/C=N/NC(=O)c2ccccc2O)cc1 (centres undefined) 48.3%, COc1ccc(/C=N/NC(=O)c2cccc([N+](=O)[O-])c2)cc1OC 22.1%, COc1ccc(/C=N/NC(=O)C2COc3ccccc3O2)cc1OC (centres undefined) -1.14%, COc1ccc(/C=N/NC(=O)c2cnccn2)cc1O 26.2%, COc1cc(/C=N/NC(=O)c2ccccc2O)ccc1OCC(=O)Nc1ccccc1 13.3%, N#CCc1c(C#N)c(N)nc(N2CCOCC2)c1C#N 5.53%, CN(Cc1ccccc1)S(=O)(=O)c1ccc(NC(=O)c2ccccc2C(=O)O)cc1 4.64%, Cc1ccc(Cn2cnc3sc4c(c3c2=O)CCC4)c(C)c1 9.2%, O=C(N/N=C\C=C\c1ccc2c(c1)OCO2)C1COc2cc3ccccc3cc2O1 (centres undefined) 7.25%, COc1ccc(C(=O)Nc2cc(C)on2)cc1OC 4.7%, O=C(O)c1sccc1Oc1ccc(NS(=O)(=O)c2ccccc2)cc1 9.58%, O=C(OCc1nc2ccccc2[n+]([O-])c1C(=O)c1ccccc1)c1cccs1 8.13%, COc1cc(/C=N/NC(=O)c2c(-c3ccccc3)noc2C)cc(OC)c1OC 0.27%, CCOc1cc(/C=N/NC(=O)c2c(-c3ccccc3)noc2C)ccc1O 34.1%, CCOc1ccc(/C=N/N(C)c2ccccc2)cc1OC 3.32%, COc1cc(/C=N/N(c2ccccc2)c2ccccc2)ccc1O 18.7%, COc1cc(/C=N/NC(=O)c2cc[n+]([O-])cc2)ccc1O 27.9%, COc1ccc(/C=N/NC(=O)c2cc(C3CC3)[nH]n2)cc1OC 11.7%, COc1cc(/C=N/NC(=O)c2cc(C3CC3)[nH]n2)cc(OC)c1OC 8.67%, COc1cc(C(=O)N/N=C/c2ccc(OC(=O)c3ccccc3)c(OC)c2)ccc1O 23.2%, Cc1c(NS(=O)(=O)c2ccc(Br)s2)c(=O)n(-c2ccccc2)n1C 3.2%, O=C(NCCc1ccco1)c1cc(COc2cccc(C(F)(F)F)c2)on1 29.7%, CCc1ccc(CN2CCC(n3nccc3NC(=O)Cc3ccccc3)CC2)o1 13.5%, Cc1ccc(N(CC(=O)N/N=C/c2cccc(Br)c2)S(C)(=O)=O)cc1 9.07%, COc1cc(/C=N/NC(=O)c2cc3ccccc3[nH]2)ccc1O 27.5%, CC(C)(C)c1cc(C(=O)N/N=C/c2ccccc2O)n(-c2ccccc2)n1 19.8%, Cc1ccc(/C=N/NC(=O)c2nc3nc(C)cc(C)n3n2)cc1 22.5%, Cc1cc(C)n2nc(C(=O)N/N=C/c3ccc(Cl)cc3)nc2n1 6.6%, CC(C)(C)c1cc(C(=O)N/N=C/c2ccc(F)cc2)n(-c2ccccc2)n1 -0.35%, COc1cc(/C=N/NC(=O)c2cccc(C(=O)N/N=C/c3ccc(O)c(OC)c3)n2)ccc1O -2.1%, CCOc1cc(/C=N\NC(=O)c2c(C)nc3ccccn23)ccc1O 35%, COc1ccc(OC)c(/C=N\NC(=O)c2c(C)nc3cc(C)ccn23)c1 11.2%, COc1ccc(S(=O)(=O)N2CCCC(C(=O)NCCC(C)C)C2)cc1 (centres undefined) 5.62%, Cc1cccc(NC(=O)c2cc(-c3cc(C)c(C)cc3O)n[nH]2)c1 4.66%, CCOC(=O)Cc1c(C)nc(SC)[nH]c1=O 1.67%, Cc1nn(C)c(Oc2ccccc2)c1CCNC(=O)CCl -0.24%, COc1cccc(OC)c1C(=O)Nc1ccc(S(=O)(=O)Nc2cc(C)nc(C)n2)cc1 20.7%, COc1ccc(N(CC(=O)NCc2ccncc2)S(=O)(=O)c2ccccc2[N+](=O)[O-])c(OC)c1 2.38%, COc1cc(/C=N/NC(=O)c2ccc3nc[nH]c3c2)cc(OC)c1OC 8.71%, COc1ccc(/C=N/NC(=O)c2ccc3nc[nH]c3c2)cc1OC 3.44%
